KCNH2 WT inh = qHTS for Inhibitors of KCHN2 3.1: Wildtype qHTS; Voltage-gated inwardly rectifying potassium channel KCNH2 (Homo sapiens), Q12809; U2OS, BacMam KCNH2, thallium flux FluxOr; stronger effect = lower value; activity change, % at 1.84 µM; 340,000 tested, 0.37% active; AID 720551, 2013;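 active = maximum activity change below -70%; inconclusive = maximum activity change between -70% and -50%; inactive = maximum activity change above -50%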; also: % is scaled to controls: 0 for no effect and ±100 for the full control effect
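U2OS cells were transduced with wild-type KCNH2 virus (2.03 x 10^8 / mL) for 4 h at room temperature, then cultured overnight at 37 C. Thallium flux was read with FluxOr dye. Rate constants were normalized to DMSO controls.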
GLS inh = qHTS for Inhibitors of Glutaminase (GLS); Glutaminase kidney isoform, mitochondrial (Homo sapiens), O94925; GLS enzymatic activity, qHTS titration; Potency, µM (highest dose often 45.5 µM), for inactives: at the top dose activity change, negative = inhibition, actives largely listed as inhibitors; 410,000 tested, 0.21% active; AID 624170, 2012; also: potency is read from the fitted curve at half-maximal effect; % is scaled to controls: 0 for no effect and ±100 for the full control effect
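Read-out is an Amplex red fluorescence increase coupled through glutamate oxidase and HRP, measured before and after 30 min room-temperature incubation. hKGA is in 45 mM KH2PO4 (pH 8.2) with 0.02% Tween-20; glutamine added as 1mM solution.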
GLP1R ag = qHTS of GLP-1 Receptor Agonists | Glucagon-like peptide 1 receptor (Homo sapiens), P43220 | HEK293 GLP-1R CRE-luciferase, luminescence, 4-6 h; cells express a hypersensitive GLP-1R form | Potency, µM (titrated, usually from 45.6 µM), without a hit: at the top dose activation, actives largely listed as activators | 380,000 tested, 0.007% active | AID 624172, 2012; also: potency is read from the fitted curve at half-maximal effect; % of control where 0% means no effect
Target sequence (P43220 whole entry, looked up): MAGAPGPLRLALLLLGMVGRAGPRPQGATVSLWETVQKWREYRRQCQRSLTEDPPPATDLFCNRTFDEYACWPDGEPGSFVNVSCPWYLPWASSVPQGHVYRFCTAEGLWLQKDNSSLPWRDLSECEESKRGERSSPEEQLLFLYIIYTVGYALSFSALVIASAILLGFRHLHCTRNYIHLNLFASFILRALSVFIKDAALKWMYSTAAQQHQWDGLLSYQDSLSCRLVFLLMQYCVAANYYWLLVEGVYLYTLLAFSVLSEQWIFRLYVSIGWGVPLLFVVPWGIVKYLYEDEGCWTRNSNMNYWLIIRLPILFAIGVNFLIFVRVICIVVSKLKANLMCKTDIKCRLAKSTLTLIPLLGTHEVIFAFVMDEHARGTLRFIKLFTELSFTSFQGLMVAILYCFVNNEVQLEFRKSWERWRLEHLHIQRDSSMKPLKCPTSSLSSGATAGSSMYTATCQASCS
KCNH2 3.1 inh = qHTS for Inhibitors of KCHN2 3.1: Mutant qHTS; Potassium voltage-gated channel subfamily H member 2, brain isoform KCNH2 3.1 (human); U2OS KCNH2 3.1, thallium flux FluxOr; stronger effect = lower value; activity change, % (tested at about 1.8 µM); 340,000 tested, 0.95% active;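 active = maximum activity change below -70%; inconclusive = maximum activity change from -70% to -50%; inactive = maximum activity change above -50%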;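 also: thallium influx rate constant from kinetic fluorescence after stimulation buffer; % is scaled to controls: 0 for no effect and ±100 for the full control effect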
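Thallium flux via FluxOr fluorescence (Red40 quencher, 45 min loading) in U2OS cells virally expressing the KCNH2 3.1 isoform (1.77 x 10^8 /mL virus, overnight at 37 C). Rate constants from 2-min kinetic reads post-stimulation, normalised to positive and negative controls.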
GLP1R inv ag = qHTS of GLP-1 Receptor Inverse Agonists (Inhibition Mode). 410,000 tested, 1.6% active. HEK293 GLP-1R CRE-luciferase, luminescence, 24 h; GLP-1R form is constitutively active. AID 624417, 2012. Glucagon-like peptide 1 receptor (Homo sapiens), P43220. Potency, µM (highest dose often 38.3 µM), inactives show at the top dose activity change, negative = inhibition, most hits filed as inhibitors; also: potency is read from the fitted curve at half-maximal effect; % is scaled to controls: 0 for no effect and ±100 for the full control effect; nearly all actives have a fitted effect of over 55% in size
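Stable HEK293 clone (constitutively active GLP-1R + cAMP-response luciferase); 200 cells/uL plated, 12 h pre-culture, compound 24 hr, 37 deg C/5% CO2; detection reagent 12 min RT; luminescence.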
HEK293 tox = qHTS of GLP-1 Receptor Inverse Agonists: Cytotox Screen | HEK293 cAMP-luciferase reporter cells, luminescence, 24 h | Potency, µM (top dose mostly 38.3 µM), for inactives: at the top dose activity change, negative = inhibition, usual class: inhibitors | 410,000 tested, 0.13% active;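 also: loss of luciferase light is scored as toxicity; potency is read from the fitted curve at half-maximal effect; % is scaled to controls: 0 for no effect and ±100 for the full control effect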
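MLSMR compounds, 24 hr on cells at 37 deg C/5% CO2; luminescence after luciferase reagent (12 min RT). Inhibition counted as the undesired cytotoxic outcome.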
Starred values were filed as active, the others as inactive; i = inactive; ? = inconclusive; / = no result given; [ ] = dose if it differs, or a comment. Only some compounds are listed: those with a hit (about 2.8% of all), similar ones and a draw of the others. Unless noted, calls follow the shape of the dose curve; as a rule, active = well fitted curve in the direction sought with a large enough effect; inconclusive = small, poorly fitted or top-dose-only effect, or another doubt; inactive = no such curve, though single readings can be large; an effect the other way counts as inactive or inconclusive.

SMILES	KCNH2 WT inh	GLS inh	GLP1R ag	KCNH2 3.1 inh	GLP1R inv ag	HEK293 tox
COC(=O)C(Cc1ccccc1)NC(=O)CCCC(=O)NCc1cccc(OC)c1 (configuration not stated)	-70*	-6%	-3%	-2	10%	-6%
CC(O)CNCCCOc1ccccc1OCc1ccccc1 (configuration not stated)	8	-1%	-3%	-10	?	0%
Cc1c(C(=O)OCC(=O)Nc2ccc(C(=O)N(C)C)cc2)oc2ccccc12	-5	1%	4%	-6	20%	2%
O=C(c1ccc2c(c1)OCO2)N1CCC2(CC1)Oc1ccc(Cl)cc1C(=O)C21CC(c2ccccc2)=NO1 (configuration not stated)	6	-3%	1%	-13	-12%	4.5µM*
O=C(Nc1ccc(-c2nc3ncccc3o2)cc1)c1ccc(Br)o1	-1	3%	-5%	-7	54%	1%
CCC(c1nnnn1-c1ccc2c(c1)OCCO2)N1CCN(c2ncccc2C(F)(F)F)CC1 (configuration not stated)	/	0%	11%	/	?	4%
COc1ccc(-n2cc(-c3ccccc3)c3c(NC4CCCC4)ncnc32)cc1	/	-3%	/	/	1.8µM*	1%
COc1ccc(C(=O)NCC2CCCCC2)cc1S(=O)(=O)N1CCOCC1	3	-3%	11%	-2	?	-9%
Cc1ccc(OCC(=O)Nc2sc3c(c2C(N)=O)CCCC3)c(C(C)(C)C)c1	/	3%	/	/	5%	17%
O=C(NCc1ccc(F)cc1)C(=O)NCC(c1ccc2c(c1)OCO2)N1CCOCC1 (configuration not stated)	/	-2%	/	/	17%	1%
O=C(COC(=O)/C=C/c1ccco1)Nc1ccccc1	-1	-5%	3%	-16	4%	-1%
Cc1ccc(-c2nnn(CC(=O)N(CC(=O)NC3CCCC3)c3ccc(F)cc3)n2)o1	-74*	11%	6%	6	-18%	-9%
Cc1ccc(N=CC=C2OC(C)(C)C(C)(C)O2)c(C)c1	2	-3%	4%	8	?	-12%
CC1CCN(CC(=O)Nc2nc(-c3ccccc3)cs2)CC1	3	5%	-8%	-3	5.6µM*	-10%
C/C=C/c1ccc(OCCCNCC(C)O)c(OC)c1 (configuration not stated)	15	0%	0%	-12	5.6µM*	-12%
COc1ccc(C(=O)N(c2ccc(C)cc2)S(=O)(=O)c2ccc(C)cc2)cc1	/	-13%	/	/	3.2µM*	?
Cc1ccc(NC(=O)CC2SC(=O)N(c3ccccc3)C2=O)cc1 (configuration not stated)	0	11µM*	-5%	2	-11%	2%
COc1ccc(C(=O)NCC(c2cccnc2)N2CCN(c3ccc(F)cc3)CC2)cc1 (configuration not stated)	/	17%	/	/	-11%	1%
COc1ccccc1N1CCN(C/C(C)=C/c2ccccc2)CC1	33	20%	-9%	-98*	-40%	-11%
COc1ccc(C2Nc3ccccc3C(=O)N2Cc2ccco2)cc1COc1ccc([N+](=O)[O-])cc1 (configuration not stated)	-31	10%	-21%	-80*	?	-1%
Cc1ccnc(NS(=O)(=O)c2ccc(NC(=O)c3ccc(Cl)cc3[N+](=O)[O-])cc2)n1	-10	5%	6%	-134*	2%	12%
O=C(O)c1cc(-c2ccc(/C=C3\NC(=O)N(c4ccc(Cl)cc4)C3=O)o2)ccc1Cl	1	20µM*	-5%	-11	19%	5%
CCc1nn(CC(=O)NC(C)CC)c(=O)c2cc3c(OC)cccc3n12 (configuration not stated)	/	-8%	/	/	2%	-5%
CN(C)CCCNC(=O)C(=O)Nc1ccc2c(c1)N(S(=O)(=O)c1cccs1)CCC2	20	3%	-3%	-4	-72%	-28%
O=C(Cc1ccc(Br)cc1)N1CCN(c2ccc(F)cc2)CC1	-6	17%	0%	-2	?	-16%
SMILES	KCNH2 WT inh	GLS inh	GLP1R ag	KCNH2 3.1 inh	GLP1R inv ag	HEK293 tox
CCN1CCN(c2ccc(NC(=O)c3ccc([N+](=O)[O-])o3)cc2Cl)CC1	13	-11%	-3%	0	6%	5.6µM*
CCn1cc(C(=O)NCc2ccccc2OC)c(=O)c2cc(S(=O)(=O)N3CCCCC3)ccc21	/	-14%	-2%	/	8%	2%
CC(=O)c1ccc(N2CCN(c3ncnc4onc(-c5ccc(Cl)cc5)c34)CC2)cc1	/	2%	1%	/	?	-4%
CCOc1cc(CNCCSc2nnnn2C)cc(Br)c1OCc1ccccc1F	-3	-3%	19%	-26	?	-24%
CCOc1ccc(CC(=O)NCCS(=O)(=O)N2CCN(c3ccc(OC)cc3)CC2)cc1	/	8%	/	/	-8%	5%
c1ccc(-c2csc3ncnc(NCc4ccccn4)c23)cc1	-3	2%	-2%	11	-6%	-6%
OCc1c(OCc2cccc(F)c2)ccc2ccccc12	-3	-12%	21%	-81*	?	-20%
Cn1cc(-c2cc3n(n2)CCC(=O)N3CC(=O)NCc2ccccc2)c2ccccc21	/	-11%	/	/	-4%	0%
COc1ccccc1C(C[N+](=O)[O-])c1c(N)n(C)c(=O)n(C)c1=O (configuration not stated)	0	0%	-11%	-1	2.8µM*	?
O=C(c1ccc2c(c1)OCO2)C1CCCN(Cc2cccc(C(F)(F)F)c2)C1 (configuration not stated)	26	0%	9%	-10	?	1%
CCN(c1ccccc1)S(=O)(=O)c1ccc2[nH]cc(C(=O)NCc3ccc(C)cc3)c(=O)c2c1	/	-7%	-2%	/	4%	3%
